Results published in the supplement of paper PMC10849652.
Targets with a hit are over-represented here; the source holds about 8,800 in all. About 0.5% of all pairs of compound and target were hits.

Tests used:
Assay in all cases: log2 fold change, soluble protein after heating vs DMSO (PISA); higher = thermal stabilisation; K562 lysate, 10 uM; active = over 0.2 and 3.5 SD of the protein, either way, in both replicates (recomputed)
vemurafenib = compound: CCCS(=O)(=O)Nc1ccc(F)c(C(=O)c2c[nH]c3ncc(-c4ccc(Cl)cc4)cc23)c1F [vemurafenib]
Outline: (§1)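 Quantification was by TMTpro 16plex LC-MS/MS with equalised channel sums, applied to the supernatant after 21,000xg for 90 min. Samples were crude K562 extract at 1 mg/mL protein in PBS pH 7.4 with 1 mM MgCl2, treated with 10 μM compound for 30 min, heated for 3 min across 48°C-58°C, pooled and brought to 0.5% NP-40 at 4°C. Values are log-two fold changes in thermal stability relative to solvent controls, from duplicates.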

[1] = compound: CCCS(=O)(=O)Nc1ccc(F)c(C(=O)c2c[nH]c3ncc(Cl)cc23)c1F
Outline: as §1

barasertib = compound: CCN(CCCOc1ccc2c(Nc3cc(CC(=O)Nc4cccc(F)c4)[nH]n3)ncnc2c1)CCOP(=O)(O)O [barasertib]
Outline: as §1

[2] = compound: CC[C@@H]1C(=O)N(C)c2cnc(Nc3ccc(C(=O)NC4CCN(C)CC4)cc3OC)nc2N1C1CCCC1
Outline: as §1

volasertib = compound: CC[C@@H]1C(=O)N(C)c2cnc(Nc3ccc(C(=O)N[C@H]4CC[C@H](N5CCN(CC6CC6)CC5)CC4)cc3OC)nc2N1C(C)C [volasertib]
Outline: as §1

[3] = compound: CCn1c(C(=O)N(C2CC2)C2CC2)cc2c3c(ncn3C)c(Nc3cc(C)n(C)n3)nc21
Outline: as §1

[4] = compound: CCn1cc(-c2ccnc3[nH]c(-c4cccc(CN(C)C)c4)cc23)c(-c2ccc(NC(=O)N(C)C)cc2)n1
Outline: as §1

[5] = compound: CN1CCC(CNc2ccc3ncc(-c4cccc(OC(F)(F)F)c4)n3n2)CC1
Outline: as §1

saracatinib = compound: CN1CCN(CCOc2cc(OC3CCOCC3)c3c(Nc4c(Cl)ccc5c4OCO5)ncnc3c2)CC1 [saracatinib]
Outline: as §1

sotrastaurin = compound: CN1CCN(c2nc(C3=C(c4c[nH]c5ccccc45)C(=O)NC3=O)c3ccccc3n2)CC1 [sotrastaurin]
Outline: as §1

alvocidib = compound: CN1CC[C@H](c2c(O)cc(O)c3c(=O)cc(-c4ccccc4Cl)oc23)[C@H](O)C1 [alvocidib]
Outline: as §1

Tubastatin A = compound: CN1CCc2c(c3ccccc3n2Cc2ccc(C(=O)NO)cc2)C1 [Tubastatin A]
Outline: as §1

[6] = compound: CNC(=O)C1=CC=CC=C1NC2=NC(=NC=C2Cl)NC3=C(C=C(C=C3)N4CCOCC4)OC
Outline: as §1

defactinib = compound: CNC(=O)c1ccc(Nc2ncc(C(F)(F)F)c(NCc3nccnc3N(C)S(C)(=O)=O)n2)cc1 [defactinib]
Outline: as §1

[7] = compound: CNc1nc(-c2ccc3c(N)n[nH]c3c2)cc(N2C[C@@H](C(=O)NC3CCCCC3)CC[C@H]2C)n1
Outline: as §1

encorafenib = compound: COC(=O)N[C@@H](C)CNc1nccc(-c2cn(C(C)C)nc2-c2cc(Cl)cc(NS(C)(=O)=O)c2F)n1 [encorafenib]
Outline: as §1

[8] = compound: COC(=O)[C@H](CCSC)NC(=O)C1=C(C=C(C=C1)NC[C@H](CS)N)C2=CC=CC=C2
Outline: as §1

alisertib = compound: COc1cc(Nc2ncc3c(n2)-c2ccc(Cl)cc2C(c2c(F)cccc2OC)=NC3)ccc1C(=O)O [alisertib]
Outline: as §1

[9] = compound: COc1cc2nc(-c3cc(F)ccc3O)nc(N[C@@H]3CNC[C@H]3C(C)(C)O)c2cc1OC
Outline: as §1

gefitinib = compound: COc1cc2ncnc(Nc3ccc(F)c(Cl)c3)c2cc1OCCCN1CCOCC1 [gefitinib]
Outline: as §1

Measured: log2 fold change

PHKB isoform 3 (UniProt Q93100)
Sequence of UniProt Q93100 (Q93100 whole entry, looked up): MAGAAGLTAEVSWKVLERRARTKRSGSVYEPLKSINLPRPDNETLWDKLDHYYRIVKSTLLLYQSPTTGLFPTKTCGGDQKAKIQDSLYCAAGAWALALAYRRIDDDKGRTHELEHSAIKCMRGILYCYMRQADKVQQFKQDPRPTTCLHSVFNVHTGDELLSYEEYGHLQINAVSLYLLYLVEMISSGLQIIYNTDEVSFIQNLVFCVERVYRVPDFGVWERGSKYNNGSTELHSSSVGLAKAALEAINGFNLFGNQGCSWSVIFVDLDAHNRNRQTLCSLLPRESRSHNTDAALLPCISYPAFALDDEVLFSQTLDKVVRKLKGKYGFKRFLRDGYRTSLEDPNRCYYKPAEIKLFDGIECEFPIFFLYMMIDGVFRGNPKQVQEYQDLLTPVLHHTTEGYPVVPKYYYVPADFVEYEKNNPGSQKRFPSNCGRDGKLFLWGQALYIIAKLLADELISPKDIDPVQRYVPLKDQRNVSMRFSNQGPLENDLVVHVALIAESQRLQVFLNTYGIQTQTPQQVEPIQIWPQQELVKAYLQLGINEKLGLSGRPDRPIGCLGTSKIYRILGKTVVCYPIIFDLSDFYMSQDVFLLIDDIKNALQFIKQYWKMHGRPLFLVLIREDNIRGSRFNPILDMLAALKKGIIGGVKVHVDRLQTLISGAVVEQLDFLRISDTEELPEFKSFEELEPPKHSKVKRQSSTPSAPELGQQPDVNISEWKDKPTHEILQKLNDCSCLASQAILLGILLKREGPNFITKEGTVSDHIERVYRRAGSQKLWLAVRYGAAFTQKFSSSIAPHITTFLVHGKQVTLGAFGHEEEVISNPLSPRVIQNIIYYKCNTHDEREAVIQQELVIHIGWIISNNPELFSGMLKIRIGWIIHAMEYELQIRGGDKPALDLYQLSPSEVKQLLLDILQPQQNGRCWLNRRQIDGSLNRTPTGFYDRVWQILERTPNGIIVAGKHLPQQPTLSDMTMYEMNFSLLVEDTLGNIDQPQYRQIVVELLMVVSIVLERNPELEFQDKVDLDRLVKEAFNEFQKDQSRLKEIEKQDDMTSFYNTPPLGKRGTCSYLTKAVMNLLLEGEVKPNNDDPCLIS
inactive: vemurafenib -0.043 | [1] -0.007 | barasertib 0.04 | [2] 0.022 | volasertib -0.034 | [3] 0.009 | [4] -0.146 | [5] 0.138 | saracatinib 0.019 | sotrastaurin -0.014 | alvocidib 0.04 | Tubastatin A -0.099 | [6] 0.223 | defactinib -0.006 | [7] -0.018 | encorafenib -0.019 | [8] 0.015 | alisertib 0.006 | [9] 0.107 | gefitinib 0.03

PELO (UniProt Q9BRX2)
Sequence of UniProt Q9BRX2 (Q9BRX2 whole entry, looked up): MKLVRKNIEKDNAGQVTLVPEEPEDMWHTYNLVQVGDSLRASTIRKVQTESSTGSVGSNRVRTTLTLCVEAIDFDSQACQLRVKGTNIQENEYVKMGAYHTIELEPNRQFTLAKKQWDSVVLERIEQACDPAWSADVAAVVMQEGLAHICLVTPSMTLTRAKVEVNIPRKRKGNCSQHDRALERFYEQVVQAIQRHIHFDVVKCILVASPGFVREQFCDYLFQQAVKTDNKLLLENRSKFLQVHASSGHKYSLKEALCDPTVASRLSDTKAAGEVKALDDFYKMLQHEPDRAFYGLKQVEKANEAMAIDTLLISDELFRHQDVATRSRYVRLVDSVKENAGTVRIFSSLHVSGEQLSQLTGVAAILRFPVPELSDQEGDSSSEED
inactive: vemurafenib 0 | [1] 0.021 | barasertib 0.037 | [2] -0.115 | volasertib -0.066 | [3] -0.014 | [5] -0.183 | saracatinib -0.001 | sotrastaurin -0.018 | alvocidib 0.149 | Tubastatin A -0.086 | [6] 0.026 | defactinib -0.022 | [7] -0.043 | encorafenib 0.056 | [8] 0.084 | alisertib 0.008 | [9] 0.006 | gefitinib 0.006
active: [4] 0.404

PIK3C3 (UniProt Q8NEB9)
Sequence of UniProt Q8NEB9 (Q8NEB9 whole entry, looked up): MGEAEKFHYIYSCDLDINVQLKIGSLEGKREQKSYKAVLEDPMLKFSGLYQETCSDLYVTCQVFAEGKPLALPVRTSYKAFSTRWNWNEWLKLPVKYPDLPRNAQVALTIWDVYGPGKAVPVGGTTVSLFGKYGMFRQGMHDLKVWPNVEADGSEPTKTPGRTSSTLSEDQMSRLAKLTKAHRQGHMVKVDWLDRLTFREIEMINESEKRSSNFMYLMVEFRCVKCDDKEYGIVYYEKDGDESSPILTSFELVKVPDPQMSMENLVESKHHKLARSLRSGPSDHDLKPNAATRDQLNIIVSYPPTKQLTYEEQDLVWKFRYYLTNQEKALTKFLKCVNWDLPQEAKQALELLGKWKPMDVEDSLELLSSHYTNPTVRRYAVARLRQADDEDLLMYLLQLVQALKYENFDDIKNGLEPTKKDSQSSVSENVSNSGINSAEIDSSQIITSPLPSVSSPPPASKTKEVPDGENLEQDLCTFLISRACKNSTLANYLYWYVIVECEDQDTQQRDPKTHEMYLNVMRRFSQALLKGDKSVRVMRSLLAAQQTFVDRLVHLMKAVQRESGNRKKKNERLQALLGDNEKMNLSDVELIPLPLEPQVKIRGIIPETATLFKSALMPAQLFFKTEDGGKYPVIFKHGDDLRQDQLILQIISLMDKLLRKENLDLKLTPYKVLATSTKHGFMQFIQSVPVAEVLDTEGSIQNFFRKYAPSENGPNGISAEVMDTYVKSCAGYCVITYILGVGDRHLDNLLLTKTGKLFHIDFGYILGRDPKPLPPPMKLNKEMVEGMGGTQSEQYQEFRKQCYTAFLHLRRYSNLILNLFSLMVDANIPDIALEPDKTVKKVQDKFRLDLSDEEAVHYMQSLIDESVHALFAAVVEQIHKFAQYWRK
inactive: vemurafenib 0.032 | [1] 0.019 | barasertib -0.012 | [2] 0.098 | volasertib -0.025 | [3] -0.075 | [4] -0.226 | [5] 0.121 | saracatinib 0.008 | sotrastaurin 0.007 | alvocidib -0.081 | Tubastatin A 0.02 | [6] -0.019 | defactinib -0.004 | [7] -0.046 | encorafenib -0.016 | [8] 0.015 | alisertib 0.012 | [9] 0.048 | gefitinib -0.037

PDE2A (UniProt O00408)
Sequence of UniProt O00408 (O00408 whole entry, looked up): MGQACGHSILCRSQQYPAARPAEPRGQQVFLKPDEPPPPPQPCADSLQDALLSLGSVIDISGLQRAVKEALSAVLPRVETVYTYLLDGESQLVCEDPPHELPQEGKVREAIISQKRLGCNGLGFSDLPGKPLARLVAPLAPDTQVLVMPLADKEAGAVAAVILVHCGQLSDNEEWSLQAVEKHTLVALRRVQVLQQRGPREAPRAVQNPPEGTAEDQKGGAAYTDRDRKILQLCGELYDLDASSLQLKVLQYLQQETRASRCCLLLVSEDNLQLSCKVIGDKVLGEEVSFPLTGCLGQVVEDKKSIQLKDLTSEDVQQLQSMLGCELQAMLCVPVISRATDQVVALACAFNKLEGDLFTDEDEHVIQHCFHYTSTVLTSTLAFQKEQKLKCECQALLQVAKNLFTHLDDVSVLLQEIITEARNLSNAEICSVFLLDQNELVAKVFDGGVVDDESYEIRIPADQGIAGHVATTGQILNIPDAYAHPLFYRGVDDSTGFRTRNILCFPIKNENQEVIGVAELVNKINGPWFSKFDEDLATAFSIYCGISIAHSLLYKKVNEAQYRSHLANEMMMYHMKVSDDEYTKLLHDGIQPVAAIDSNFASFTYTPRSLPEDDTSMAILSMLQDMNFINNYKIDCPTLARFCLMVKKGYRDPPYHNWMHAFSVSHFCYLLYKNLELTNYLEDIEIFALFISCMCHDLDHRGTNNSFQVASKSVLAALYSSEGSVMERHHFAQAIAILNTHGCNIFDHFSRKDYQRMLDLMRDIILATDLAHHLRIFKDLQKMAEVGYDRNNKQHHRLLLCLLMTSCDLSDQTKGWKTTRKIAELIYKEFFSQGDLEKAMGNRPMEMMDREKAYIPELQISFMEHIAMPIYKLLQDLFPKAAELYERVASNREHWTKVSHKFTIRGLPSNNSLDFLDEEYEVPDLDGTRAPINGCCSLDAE
active: vemurafenib 0.374
inactive: [1] -0.015 | barasertib -0.015 | [2] -0.215 | volasertib 0.041 | [3] -0.173 | [4] -0.135 | [5] 0.023 | saracatinib -0.042 | sotrastaurin 0.039 | alvocidib 0.038 | Tubastatin A 0.275 | [6] 0.044 | defactinib -0.24 | [7] 0.028 | encorafenib 0.11 | [8] -0.019 | alisertib 0.014 | [9] 0.048 | gefitinib -0.01

PRIM1 (UniProt P49642)
Sequence of UniProt P49642 (P49642 whole entry, looked up): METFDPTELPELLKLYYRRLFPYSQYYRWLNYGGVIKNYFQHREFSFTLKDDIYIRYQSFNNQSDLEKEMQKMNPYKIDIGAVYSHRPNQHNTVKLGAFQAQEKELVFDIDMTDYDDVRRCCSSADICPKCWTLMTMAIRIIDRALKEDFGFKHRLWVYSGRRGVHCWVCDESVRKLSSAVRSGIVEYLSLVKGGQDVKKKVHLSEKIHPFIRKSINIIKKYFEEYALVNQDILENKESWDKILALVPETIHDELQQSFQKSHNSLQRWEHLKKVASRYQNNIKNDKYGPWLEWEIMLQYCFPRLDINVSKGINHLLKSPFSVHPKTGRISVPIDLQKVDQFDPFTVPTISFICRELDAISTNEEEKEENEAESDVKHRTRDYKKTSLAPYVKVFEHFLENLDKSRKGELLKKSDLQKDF
inactive: vemurafenib -0.036 | [1] 0.022 | barasertib 0.031 | [2] -0.089 | volasertib -0.069 | [3] 0.062 | [4] -0.008 | [5] -0.029 | saracatinib -0.002 | sotrastaurin 0.007 | alvocidib 0 | Tubastatin A -0.11 | [6] 0.023 | defactinib -0.012 | [7] 0.033 | encorafenib 0.052 | [8] 0.041 | alisertib -0.054 | [9] -0.019 | gefitinib -0.008

PDXK (UniProt O00764)
active: [2] 0.329
inactive: vemurafenib 0.005 | [1] -0.001 | barasertib -0.014 | volasertib 0.025 | [3] -0.004 | [4] -0.134 | [5] 0.156 | saracatinib -0.023 | sotrastaurin -0.016 | alvocidib -0.031 | Tubastatin A -0.005 | [6] 0.027 | defactinib 0.047 | [7] 0.06 | encorafenib -0.032 | [8] -0.012 | alisertib -0.038 | [9] 0.016 | gefitinib -0.022

PRKCD (UniProt Q05655)
Sequence of UniProt Q05655 (Q05655 whole entry, looked up): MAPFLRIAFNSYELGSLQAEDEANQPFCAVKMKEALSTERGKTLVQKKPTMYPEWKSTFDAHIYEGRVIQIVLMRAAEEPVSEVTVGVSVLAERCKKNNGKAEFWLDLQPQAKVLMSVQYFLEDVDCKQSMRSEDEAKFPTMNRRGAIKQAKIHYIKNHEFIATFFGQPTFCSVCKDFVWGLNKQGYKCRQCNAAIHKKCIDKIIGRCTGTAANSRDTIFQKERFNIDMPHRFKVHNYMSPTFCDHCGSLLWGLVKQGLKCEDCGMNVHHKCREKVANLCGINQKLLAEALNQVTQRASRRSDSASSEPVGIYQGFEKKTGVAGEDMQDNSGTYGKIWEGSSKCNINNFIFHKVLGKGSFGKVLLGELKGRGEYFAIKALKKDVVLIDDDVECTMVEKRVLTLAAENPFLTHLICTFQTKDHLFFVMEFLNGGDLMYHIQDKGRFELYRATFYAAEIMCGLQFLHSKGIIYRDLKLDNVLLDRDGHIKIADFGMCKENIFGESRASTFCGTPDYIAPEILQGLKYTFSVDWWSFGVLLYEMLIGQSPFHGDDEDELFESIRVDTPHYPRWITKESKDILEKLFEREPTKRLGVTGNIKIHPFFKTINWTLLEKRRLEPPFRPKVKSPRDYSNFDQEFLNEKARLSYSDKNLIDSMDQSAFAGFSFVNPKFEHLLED
active: [9] 0.235
inactive: vemurafenib -0.006 | [1] -0.118 | barasertib 0.057 | [2] 0.008 | volasertib -0.041 | [3] -0.014 | [4] 0.012 | [5] 0.021 | saracatinib -0.005 | sotrastaurin 0.058 | alvocidib -0.082 | Tubastatin A 0.036 | [6] -0.012 | defactinib -0.032 | [7] -0.003 | encorafenib -0.009 | [8] 0.056 | alisertib -0.031 | gefitinib 0.002

PRKCA (UniProt P17252)
inactive: vemurafenib 0.019 | [1] -0.016 | barasertib 0.051 | [2] -0.186 | volasertib -0.054 | [3] 0.004 | [4] 0.101 | [5] -0.207 | saracatinib -0.046 | alvocidib 0.034 | Tubastatin A -0.005 | [6] -0.027 | defactinib 0.032 | [7] -0.041 | encorafenib 0.048 | [8] -0.041 | alisertib -0.031 | [9] 0.133 | gefitinib -0.038
active: sotrastaurin 0.924

POLB (UniProt P06746)
inactive: vemurafenib -0.013 | [1] 0.003 | barasertib -0.029 | [2] -0.013 | volasertib -0.025 | [3] 0.032 | [4] -0.015 | [5] -0.07 | saracatinib 0.033 | sotrastaurin 0.048 | alvocidib 0.023 | Tubastatin A -0.199 | [6] -0.062 | defactinib 0.028 | [7] -0.033 | encorafenib 0.045 | [8] 0.086 | alisertib 0.015 | [9] 0 | gefitinib 0.038
